37 targets from the supplement of paper PMC10849652 can be followed below.

About 7,900 targets were measured; listed, in parts, are those with a hit and a random draw of the rest. About 0.6% of all pairs of compound and target were hits. Unmarked numbers belong to inactive results.

UniProt Q9BZD2, sequence (Q9BZD2 whole entry, looked up): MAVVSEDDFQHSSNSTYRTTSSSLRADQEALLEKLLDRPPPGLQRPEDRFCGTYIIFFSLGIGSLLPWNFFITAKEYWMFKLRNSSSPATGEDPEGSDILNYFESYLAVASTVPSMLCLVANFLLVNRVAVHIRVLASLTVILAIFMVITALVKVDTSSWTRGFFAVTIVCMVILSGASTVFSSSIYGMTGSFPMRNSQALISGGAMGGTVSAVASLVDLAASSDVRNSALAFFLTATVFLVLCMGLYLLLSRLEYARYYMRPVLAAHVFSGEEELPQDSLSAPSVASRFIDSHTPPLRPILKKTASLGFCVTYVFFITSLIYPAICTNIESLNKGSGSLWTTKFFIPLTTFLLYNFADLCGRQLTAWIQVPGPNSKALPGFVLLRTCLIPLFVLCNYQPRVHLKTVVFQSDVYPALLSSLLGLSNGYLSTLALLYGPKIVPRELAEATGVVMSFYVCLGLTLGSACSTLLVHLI
UniProt P62318, sequence (P62318 whole entry, looked up): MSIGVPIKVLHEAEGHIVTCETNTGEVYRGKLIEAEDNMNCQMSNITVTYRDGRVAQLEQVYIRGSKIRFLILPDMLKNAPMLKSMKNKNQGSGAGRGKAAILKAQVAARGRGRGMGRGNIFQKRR
UniProt P12931, sequence (P12931 whole entry, looked up): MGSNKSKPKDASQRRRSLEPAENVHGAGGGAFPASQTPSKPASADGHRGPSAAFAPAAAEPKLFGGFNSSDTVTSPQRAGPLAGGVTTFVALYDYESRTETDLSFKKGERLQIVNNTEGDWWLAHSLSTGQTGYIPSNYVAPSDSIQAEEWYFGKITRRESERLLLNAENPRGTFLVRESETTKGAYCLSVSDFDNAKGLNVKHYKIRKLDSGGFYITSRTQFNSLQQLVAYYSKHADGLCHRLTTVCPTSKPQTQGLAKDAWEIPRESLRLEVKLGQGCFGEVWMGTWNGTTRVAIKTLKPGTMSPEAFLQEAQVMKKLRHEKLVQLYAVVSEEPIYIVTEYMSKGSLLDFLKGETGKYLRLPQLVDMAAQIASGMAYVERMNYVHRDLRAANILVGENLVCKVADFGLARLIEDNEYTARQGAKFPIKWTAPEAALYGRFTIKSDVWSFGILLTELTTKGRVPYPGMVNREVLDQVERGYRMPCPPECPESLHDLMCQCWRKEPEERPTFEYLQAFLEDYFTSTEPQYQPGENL
UniProt O95772, sequence (O95772 whole entry, looked up): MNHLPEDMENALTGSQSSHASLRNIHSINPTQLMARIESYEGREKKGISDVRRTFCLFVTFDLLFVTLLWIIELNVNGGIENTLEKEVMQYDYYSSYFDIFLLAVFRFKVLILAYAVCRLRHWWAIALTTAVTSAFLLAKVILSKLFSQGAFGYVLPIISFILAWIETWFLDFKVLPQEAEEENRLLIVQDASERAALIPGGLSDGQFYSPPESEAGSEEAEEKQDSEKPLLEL
UniProt Q8IWA5, sequence (Q8IWA5 whole entry, looked up): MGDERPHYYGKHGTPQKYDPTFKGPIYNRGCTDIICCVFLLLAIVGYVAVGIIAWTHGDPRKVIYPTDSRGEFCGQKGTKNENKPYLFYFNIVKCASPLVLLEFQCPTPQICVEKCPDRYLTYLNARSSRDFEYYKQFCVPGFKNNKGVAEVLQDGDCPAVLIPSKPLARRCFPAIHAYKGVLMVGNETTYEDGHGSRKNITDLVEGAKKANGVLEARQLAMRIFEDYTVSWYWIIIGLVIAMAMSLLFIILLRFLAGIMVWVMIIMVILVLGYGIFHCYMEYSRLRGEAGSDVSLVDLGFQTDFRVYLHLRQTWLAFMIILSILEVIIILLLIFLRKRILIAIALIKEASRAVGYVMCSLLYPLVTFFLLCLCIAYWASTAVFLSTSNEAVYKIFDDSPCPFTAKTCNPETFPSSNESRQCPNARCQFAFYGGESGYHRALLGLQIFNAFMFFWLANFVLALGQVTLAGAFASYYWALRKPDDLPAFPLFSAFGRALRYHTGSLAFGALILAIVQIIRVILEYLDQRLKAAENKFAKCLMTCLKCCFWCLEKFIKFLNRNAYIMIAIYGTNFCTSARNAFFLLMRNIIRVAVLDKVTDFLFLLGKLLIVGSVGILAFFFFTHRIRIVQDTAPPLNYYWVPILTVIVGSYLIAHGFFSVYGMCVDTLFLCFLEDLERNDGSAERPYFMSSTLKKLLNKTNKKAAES
UniProt O43815, sequence (O43815 whole entry, looked up): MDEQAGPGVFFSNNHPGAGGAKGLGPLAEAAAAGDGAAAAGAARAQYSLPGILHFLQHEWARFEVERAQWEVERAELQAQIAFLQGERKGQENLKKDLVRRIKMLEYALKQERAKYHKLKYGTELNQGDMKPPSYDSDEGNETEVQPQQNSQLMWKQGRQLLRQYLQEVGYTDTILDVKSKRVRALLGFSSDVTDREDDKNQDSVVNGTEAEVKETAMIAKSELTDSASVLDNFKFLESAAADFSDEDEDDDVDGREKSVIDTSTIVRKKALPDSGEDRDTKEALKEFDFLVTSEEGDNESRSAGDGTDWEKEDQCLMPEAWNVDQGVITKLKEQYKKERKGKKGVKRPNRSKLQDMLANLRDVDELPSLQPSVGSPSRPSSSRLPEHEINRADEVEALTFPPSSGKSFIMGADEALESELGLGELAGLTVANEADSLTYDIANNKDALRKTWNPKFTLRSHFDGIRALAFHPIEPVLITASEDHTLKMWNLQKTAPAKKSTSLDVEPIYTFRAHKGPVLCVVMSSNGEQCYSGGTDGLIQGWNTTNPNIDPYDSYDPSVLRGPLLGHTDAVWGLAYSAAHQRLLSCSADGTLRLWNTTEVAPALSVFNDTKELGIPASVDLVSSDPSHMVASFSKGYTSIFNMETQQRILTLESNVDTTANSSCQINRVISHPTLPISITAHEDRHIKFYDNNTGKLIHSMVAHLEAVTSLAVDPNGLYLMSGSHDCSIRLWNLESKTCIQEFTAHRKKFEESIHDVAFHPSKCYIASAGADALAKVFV
UniProt P02786, sequence (P02786 whole entry, looked up): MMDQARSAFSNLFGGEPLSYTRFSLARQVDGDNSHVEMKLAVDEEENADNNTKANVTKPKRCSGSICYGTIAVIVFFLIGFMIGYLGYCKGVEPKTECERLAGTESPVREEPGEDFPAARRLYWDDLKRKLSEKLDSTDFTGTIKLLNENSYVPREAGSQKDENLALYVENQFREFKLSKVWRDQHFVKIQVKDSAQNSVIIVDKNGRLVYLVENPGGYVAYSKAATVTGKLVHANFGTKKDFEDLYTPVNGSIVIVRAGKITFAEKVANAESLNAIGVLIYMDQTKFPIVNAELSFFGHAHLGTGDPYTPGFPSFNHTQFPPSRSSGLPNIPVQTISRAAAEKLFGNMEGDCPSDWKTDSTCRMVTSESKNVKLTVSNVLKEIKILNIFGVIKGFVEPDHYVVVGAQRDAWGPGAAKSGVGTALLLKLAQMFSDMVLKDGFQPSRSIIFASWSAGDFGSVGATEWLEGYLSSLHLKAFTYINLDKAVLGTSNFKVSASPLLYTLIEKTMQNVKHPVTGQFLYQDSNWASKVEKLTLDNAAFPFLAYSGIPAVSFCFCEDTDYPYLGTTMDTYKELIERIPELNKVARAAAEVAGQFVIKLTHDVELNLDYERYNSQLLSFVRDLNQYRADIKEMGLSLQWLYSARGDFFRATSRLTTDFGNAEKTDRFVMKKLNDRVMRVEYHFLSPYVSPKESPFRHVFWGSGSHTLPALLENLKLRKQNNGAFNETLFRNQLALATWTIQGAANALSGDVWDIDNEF
UniProt Q96CW6, sequence (Q96CW6 whole entry, looked up): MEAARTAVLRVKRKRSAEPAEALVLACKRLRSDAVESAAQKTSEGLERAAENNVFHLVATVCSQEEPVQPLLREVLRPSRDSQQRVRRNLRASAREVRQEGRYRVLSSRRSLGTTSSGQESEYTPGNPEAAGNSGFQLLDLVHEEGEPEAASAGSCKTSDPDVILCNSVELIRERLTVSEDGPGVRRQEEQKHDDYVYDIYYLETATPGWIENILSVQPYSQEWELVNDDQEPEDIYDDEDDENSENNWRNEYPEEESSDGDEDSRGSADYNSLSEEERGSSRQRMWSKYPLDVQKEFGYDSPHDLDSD
UniProt Q9NQZ5, sequence (Q9NQZ5 whole entry, looked up): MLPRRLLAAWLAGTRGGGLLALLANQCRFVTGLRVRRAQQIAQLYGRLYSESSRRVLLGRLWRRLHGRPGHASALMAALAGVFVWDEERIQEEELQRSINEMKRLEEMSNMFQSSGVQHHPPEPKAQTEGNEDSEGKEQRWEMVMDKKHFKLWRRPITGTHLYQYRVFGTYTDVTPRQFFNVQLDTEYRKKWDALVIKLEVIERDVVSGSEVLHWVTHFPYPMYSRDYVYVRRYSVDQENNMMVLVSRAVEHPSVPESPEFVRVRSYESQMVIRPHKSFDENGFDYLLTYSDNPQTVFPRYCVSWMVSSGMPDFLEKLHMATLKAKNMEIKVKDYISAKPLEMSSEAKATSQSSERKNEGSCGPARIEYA
UniProt Q86VD7, sequence (Q86VD7 whole entry, looked up): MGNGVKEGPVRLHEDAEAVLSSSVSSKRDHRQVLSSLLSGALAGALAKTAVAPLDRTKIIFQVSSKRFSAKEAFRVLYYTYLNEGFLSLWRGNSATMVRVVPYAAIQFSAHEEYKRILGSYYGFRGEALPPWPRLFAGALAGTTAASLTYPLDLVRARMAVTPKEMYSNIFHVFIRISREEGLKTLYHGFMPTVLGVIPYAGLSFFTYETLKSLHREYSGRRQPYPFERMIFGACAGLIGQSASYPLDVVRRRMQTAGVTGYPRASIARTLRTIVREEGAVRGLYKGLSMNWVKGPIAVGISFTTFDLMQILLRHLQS
UniProt P30626, sequence (P30626 whole entry, looked up): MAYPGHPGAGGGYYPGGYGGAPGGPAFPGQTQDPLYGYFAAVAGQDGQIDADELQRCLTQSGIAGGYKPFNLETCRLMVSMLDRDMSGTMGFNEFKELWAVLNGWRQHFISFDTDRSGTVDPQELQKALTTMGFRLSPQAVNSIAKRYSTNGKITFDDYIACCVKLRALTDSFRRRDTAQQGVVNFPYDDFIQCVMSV

Compound in the assay: C1CN(CCC1(CC2=CC=C(C=C2)Cl)N)C3=NC=NC4=C3C=CN4
As to the kind of experiment: log2 fold change, soluble protein after heating vs DMSO (PISA); higher = thermal stabilisation; K562 cells, 10 uM, 30 min; active = over 0.2 and 3.5 SD of the protein, either way, in both replicates (recomputed). The method, boiled down:
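K562 cells at 2×10^6 cells/mL were given 10 μM compound for 30 min. Aliquots then went through 3 min of heating across 48°C-58°C, were pooled, and were extracted in PBS with 0.5% NP-40 at 4°C, and the supernatant after 21,000xg for 90 min was quantified by TMTpro 16plex LC-MS/MS with channel sums equalised. Thermal stability relative to control samples, from duplicates, is given as log2 fold change.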
For STAT3 (UniProt P40763), the log2 fold change was -0.036.
As to SNX3 (UniProt O60493), the log2 fold change was -0.068.
For SLC25A42 (UniProt Q86VD7) the value was 0.066; for STRN (UniProt O43815), 0.053.
Consider SNX11 (UniProt Q9Y5W9), for which the log2 fold change is 0.071.
STARD3NL (UniProt O95772): the log2 fold change was 0.015.
In the case of SNX12 isoform 1 (UniProt Q9UMY4), the log2 fold change was -0.034.
For SRC isoform 2 (UniProt P12931), the log2 fold change is -0.025.
For SLIRP (UniProt Q9GZT3) the value was -0.028; for SPG11 (UniProt Q96JI7), -0.002; for TMBIM1 (UniProt Q969X1), 0.049.
As to TJP2 isoform 7 (UniProt Q9UDY2), the log2 fold change was 0.001.
Consider SMAD2 (UniProt Q15796), for which the log2 fold change is 0.019.
With TERF2IP (UniProt Q9NYB0), the log2 fold change was -0.006.
For STK25 (UniProt O00506) the value was 0.011; for STARD7 (UniProt Q9NQZ5), -0.029; for TCERG1 (UniProt O14776), -0.029.
Turning to SREK1 isoform 2 (UniProt Q8WXA9), the log2 fold change was -0.24.
As for TBC1D23 (UniProt Q9NUY8), the log2 fold change was -0.025.
Turning to TGFBI (UniProt Q15582), the log2 fold change was 0.029.
For TFRC (UniProt P02786) the value was 0.055; for SSR4 (UniProt P51571), -0.025; for THYN1 (UniProt Q9P016), -0.037.
As for SLC44A2 isoform 2 (UniProt Q8IWA5), the log2 fold change is 0.01.
In the case of SLC25A36 (UniProt Q96CQ1), the log2 fold change was 0.068.
On to TEX30 (UniProt Q5JUR7), for which the log2 fold change is -0.029.
TLK1 (UniProt Q9UKI8): the log2 fold change is -0.014.
In the case of SRI (UniProt P30626), the log2 fold change is -0.041.
Consider SLC35F6 (UniProt Q8N357), for which the log2 fold change was 0.122.
SPTBN4 (UniProt Q9H254): the log2 fold change was -0.05.
SNRPD3 (UniProt P62318): the log2 fold change is -0.012.
For the target SLC29A3 (UniProt Q9BZD2), the log2 fold change is 0.052.
For the target SLC27A1 (UniProt Q6PCB7), the log2 fold change is -0.064.
For SLC30A7 (UniProt Q8NEW0) the value was 0.132; for SLC7A6OS (UniProt Q96CW6), 0.022; for STEAP3 isoform 2 (UniProt Q658P3), 0.032.
For TAX1BP1 (UniProt Q86VP1) the value was -0.027.
